For the first experiment, the target named is PUM1 PUF domain R3-CRT (Homo sapiens, UniProt Q14671 828-1176, Q939T). As to the kind of experiment: yeast three-hybrid, YBZ-1, SC-Leu-His + 0.5 mM 3-AT, 4 days. To be noted: tags: N-Gal4 AD-HA kept; label: inside an RPR1-promoter hybrid RNA with tandem MS2 sites; ssRNA. In outline:
(§1)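 A centromeric plasmid in strain YBZ-1 co-expressed Pumilio-1 PUF domain libraries, randomized at the three base-contacting residues of each repeat, with matching RNA elements; the strain carries a LexA–MS2 coat fusion and a HIS3 reporter. After four days on SC-Leu (input) or SC-Leu-His + 0.5 mM 3-AT (selection), the repeat regions were PCR-amplified and Illumina-sequenced. The interaction score is the log change in variant frequency from input to selection, using log2 and a pseudocount of 1 where absent.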
Sequence of PUM1 PUF domain R3-CRT (Q14671 828-1176 Q939T): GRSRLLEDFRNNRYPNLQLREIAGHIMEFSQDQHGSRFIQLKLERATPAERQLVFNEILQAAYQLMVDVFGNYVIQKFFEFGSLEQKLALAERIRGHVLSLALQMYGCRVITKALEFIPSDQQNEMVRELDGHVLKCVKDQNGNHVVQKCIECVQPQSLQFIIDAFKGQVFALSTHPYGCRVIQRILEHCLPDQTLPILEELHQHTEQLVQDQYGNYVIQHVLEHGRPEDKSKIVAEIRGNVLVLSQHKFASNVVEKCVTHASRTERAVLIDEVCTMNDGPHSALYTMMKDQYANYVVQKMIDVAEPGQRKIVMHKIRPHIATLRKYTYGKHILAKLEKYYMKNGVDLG
Sequence of PUM1 PUF domain R3-GRD (Q14671 828-1176 C935G/Q939D): as the sequence (Q14671 828-1176 Q939T) above, with C108G, T112D counted along it
As to “GGCUAGAACUAGUGGAUCCCCCGGCGCCCGGCGGCUCGAGCCCGGGUAAGUGUAAGUAGUCUGCAUGCCGCCGGGCGCCAUGCCUGCAGGUCGACUCUAGAAAACAUG”, the binding signal is 1.54 log2 enrichment (interaction score).
For the sequence “GGCUAGAACUAGUGGAUCCCCCGGCGCCCGGCGGCUCGAGCCCGGGUAAGUGUAAAUAGUCUGCAUGCCGCCGGGCGCCAUGCCUGCAGGUCGACUCUAGAAAACAUG”, the binding signal was 3.85 log2 enrichment (interaction score).
Same read-out and setting: for “GGCUAGAACUAGUGGAUCCCCCGGCGCCCGGCGGCUCGAGCCCGGGUAAGUGUAAUUAGUCUGCAUGCCGCCGGGCGCCAUGCCUGCAGGUCGACUCUAGAAAACAUG” the value was 1.12 log2 enrichment (interaction score).

For a further experiment, the target named is PUM1 PUF domain R3-GRD (Homo sapiens, UniProt Q14671 828-1176, C935G;Q939D). The experiment is described as above. To be noted: tags: N-Gal4 AD-HA kept; label: inside an RPR1-promoter hybrid RNA with tandem MS2 sites; ssRNA. In outline:
as §1
On to “GGCUAGAACUAGUGGAUCCCCCGGCGCCCGGCGGCUCGAGCCCGGGUAAGUGUAAGUAGUCUGCAUGCCGCCGGGCGCCAUGCCUGCAGGUCGACUCUAGAAAACAUG”, for which the binding signal is 6.36 log2 enrichment (interaction score).
The same measure, in the same setting: for “GGCUAGAACUAGUGGAUCCCCCGGCGCCCGGCGGCUCGAGCCCGGGUAAGUGUAAAUAGUCUGCAUGCCGCCGGGCGCCAUGCCUGCAGGUCGACUCUAGAAAACAUG” the value was 4.82 log2 enrichment (interaction score).
Regarding “GGCUAGAACUAGUGGAUCCCCCGGCGCCCGGCGGCUCGAGCCCGGGUAAGUGUAAUUAGUCUGCAUGCCGCCGGGCGCCAUGCCUGCAGGUCGACUCUAGAAAACAUG”, the binding signal is 2.16 log2 enrichment (interaction score).

The values above are taken from PMC8384837, “Expanding the binding specificity for RNA recognition by a PUF domain”.
